From ChEMBL document CHEMBL1961873, “Compounds: GSK PKIS; Assays: Nanosyn kinase panel” (2012)

What was measured:
[1] = target: Serine/threonine-protein kinase PAK 6 (Homo sapiens) (UniProt Q9NQU5); conditions: at 1 µM;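 note: values are mean percent inhibition of PAK6 kinase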
[2] = test system: Tyrosine-protein kinase ABL1 (Homo sapiens), P00519 [E255K]; conditions: at 0.1 µM
[3] = test system: Tyrosine-protein kinase ABL1 (Homo sapiens), P00519 [E255K]; conditions: at 1 µM
[4] = test system: Tyrosine-protein kinase ABL1 (Homo sapiens), P00519 [H396P]; conditions: at 0.1 µM
[5] = test system: Tyrosine-protein kinase ABL1 (Homo sapiens), P00519 [H396P]; conditions: at 1 µM
[6] = test system: Tyrosine-protein kinase ABL1 (Homo sapiens), P00519 [M351T]; conditions: at 0.1 µM
[7] = test system: Tyrosine-protein kinase ABL1 (Homo sapiens), P00519 [M351T]; conditions: at 1 µM
[8] = test system: Tyrosine-protein kinase ABL1 (Homo sapiens), P00519 [Q252H]; conditions: at 0.1 µM
[9] = test system: Tyrosine-protein kinase ABL1 (Homo sapiens), P00519 [Q252H]; conditions: at 1 µM
[10] = test system: Tyrosine-protein kinase ABL1 (Homo sapiens), P00519 [T315I]; conditions: at 0.1 µM

Serine/threonine-protein kinase PAK 6 (Homo sapiens), sequence (Q9NQU5 whole entry, looked up): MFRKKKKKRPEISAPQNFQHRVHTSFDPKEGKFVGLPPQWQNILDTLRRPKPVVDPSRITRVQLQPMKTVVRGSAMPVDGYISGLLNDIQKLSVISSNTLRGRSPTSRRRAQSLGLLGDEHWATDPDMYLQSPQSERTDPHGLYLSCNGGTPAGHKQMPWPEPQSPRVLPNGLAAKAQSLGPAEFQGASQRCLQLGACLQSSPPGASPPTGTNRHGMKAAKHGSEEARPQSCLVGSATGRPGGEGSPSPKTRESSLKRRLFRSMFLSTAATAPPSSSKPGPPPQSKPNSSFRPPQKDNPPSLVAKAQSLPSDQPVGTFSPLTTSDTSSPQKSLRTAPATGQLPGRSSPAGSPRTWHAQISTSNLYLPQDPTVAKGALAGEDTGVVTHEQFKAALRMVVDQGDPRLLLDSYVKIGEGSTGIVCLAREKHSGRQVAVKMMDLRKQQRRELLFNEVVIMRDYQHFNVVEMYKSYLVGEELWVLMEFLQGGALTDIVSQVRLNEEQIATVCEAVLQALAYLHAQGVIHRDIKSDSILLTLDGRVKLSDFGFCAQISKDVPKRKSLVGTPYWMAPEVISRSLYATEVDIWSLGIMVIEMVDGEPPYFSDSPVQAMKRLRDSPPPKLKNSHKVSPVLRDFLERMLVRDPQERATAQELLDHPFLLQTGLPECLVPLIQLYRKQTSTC

Row | Compound | inhibition [1] | inhibition [2] | inhibition [3] | inhibition [4] | inhibition [5] | inhibition [6] | inhibition [7] | inhibition [8] | inhibition [9] | inhibition [10]
1 | COc1cccc(/C=N/Nc2ncnc3c2cnn3-c2cccc(OC)c2)c1 | -7.63% | 7.5% | 34.4% | 9.64% | 41.8% | 7.51% | 42% | 12.9% | 54.9% | 3.28%
2 | NS(=O)(=O)c1ccc(N/N=C2\C(=O)Nc3ccc(-c4cnco4)cc32)cc1 | -6.6% | 1.82% | 7.02% | 3.45% | 15.5% | 0.98% | 17.7% | 3.05% | 13.3% | 0.71%
3 | COc1cccc(-n2cnc3c(N/N=C/c4ccncc4)ncnc32)c1 | 3.44% | 30.8% | 80.2% | 47.1% | 87.1% | 44.7% | 88.1% | 40.1% | 84.2% | 1.94%
4 | Cc1ccc(C(=O)NC2CCC2)cc1-c1ccc(C(=O)NCC2CC2)cc1 | -6.65% | 1.89% | 1.67% | 1.26% | 0.31% | -0.23% | -0.39% | 0.6% | 1.97% | 0.82%
5 | CCc1ccc(Oc2nccc(-c3c(-c4ccc(F)cc4)ncn3C3CCNCC3)n2)cc1 | 2.92% | 0.49% | 4.7% | 3.35% | 3.77% | 0.72% | 1.75% | 3.25% | 3.37% | 2.83%
6 | NC(=O)c1cc(-c2ccc(F)cc2)cc(-c2ccncc2)c1N | -7.94% | 3.29% | 4.43% | 3.43% | 5.86% | 2.81% | 2.85% | 4.84% | 5.67% | 3.32%
7 | O=C1Nc2ccccc2/C1=C/Nc1ccc(-n2cncn2)cc1 |  | 1.9% | 9.03% | 2.67% | 13.3% | 1.55% | 14.5% | 3.88% | 13.4% | 3.25%
8 | Fc1ccc(-c2ncn(C3CCNCC3)c2-c2ccnc(Oc3ccc(F)c(F)c3)n2)cc1 | -4.15% | 1.96% | 1.25% | 4% | 3.19% | -0.04% | -0.02% | 2.26% | 2.39% | 0.22%
9 | Cc1ccc(C(=O)NC(C)C)cc1-c1ccc(C(=O)NCC2CC2)cc1 |  | -0.92% | -0.81% | -1.54% | -1.16% | -0.95% | 1.25% | -2.61% | -1.55% | -1.99%
10 | CN1CCN(CCCNc2nc3ccc(Oc4ccc(NC(=O)Nc5cc(C(F)(F)F)ccc5F)cc4)cc3[nH]2)CC1 | -3.76% | 0.07% | 4.6% | 0.89% | 15% | 14.3% | 45.5% | 12.8% | 48.1% | 16.6%
11 | COc1ccc(C2=C(N3CCc4ccccc43)C(=O)NC2=O)cc1 | -1.91% | 3.46% | 3.94% | 3.85% | 5.26% | -0.47% | 7.03% | 4.56% | 6.15% | 3.54%
12 | Clc1ccc(CNc2nccc(-c3cnn4ncccc34)n2)cc1 | -0.19% | 4.07% | 3.72% | 4.81% | 5.52% | 4.62% | 3.11% | 2.33% | 6.07% | 0.52%
13 | COc1ccc2cc(-c3c(-c4ccncc4)nc(-c4ccc(S(C)(=O)=O)cc4C)n3C)ccc2c1 | -3.99% | 2.69% | 10.9% | 5.32% | 17.9% | 2.32% | 18% | 6.25% | 22.4% | 8.12%
14 | COc1ccc2ncn(-c3cc(O[C@H](C)c4ccccc4Cl)c(C(N)=O)s3)c2c1 | 1.83% | 1.19% | 2.26% | 3.99% | 9.15% | 0.34% | 5.61% | 2.81% | 4.72% | 0.33%
15 | NS(=O)(=O)c1ccc(N/N=C2\C(=O)Nc3ccc(C(=O)NCCCn4ccnc4)cc32)cc1 |  | 5.15% | 10.9% | 5.17% | 14.3% | 0.91% | 14.2% | 5.21% | 13.1% | 3.66%
16 | CS(=O)(=O)CCNCc1cc(-c2cc3c(Nc4ccc(OCc5cccc(F)c5)c(Cl)c4)ncnc3s2)cs1 |  | 2.18% | 4.04% | 4.45% | 5.71% | 2% | 5.07% | 4.77% | 6.1% | 4.15%
17 | COc1ccc(-c2ccc3c(NC(=O)C4CC4)n[nH]c3n2)cc1 | -4.51% | 0.71% | 9.06% | 3.91% | 28% | 1.26% | 27.1% | 0.06% | 13.6% | 2.42%
